{
  "source": "PubChem BioAssay (NCATS)",
  "key": {"[1]": {"assay": "Primary qHTS for inhibitors of nuclear receptor binding SET domain protein 2 (NSD2) in an isogenic RCH-ACV NSD2 p.E1099K mutant (9B) (AID 1645876); note: nearly all actives have a fitted effect of over 70% in size; note: potency is the fitted concentration of half-maximal effect"}, "[2]": {"assay": "Primary qHTS for inhibitors of nuclear receptor binding SET domain protein 2 (NSD2) in an RCH-ACV wild type WT cells (2C) (AID 1645877); note: nearly all actives have a fitted effect of over 70% in size; note: potency is the fitted concentration of half-maximal effect"}, "[3]": {"target": "Rap guanine nucleotide exchange factor 3 (Homo sapiens) (UniProt O95398)", "sequence (O95398 whole entry, looked up)": "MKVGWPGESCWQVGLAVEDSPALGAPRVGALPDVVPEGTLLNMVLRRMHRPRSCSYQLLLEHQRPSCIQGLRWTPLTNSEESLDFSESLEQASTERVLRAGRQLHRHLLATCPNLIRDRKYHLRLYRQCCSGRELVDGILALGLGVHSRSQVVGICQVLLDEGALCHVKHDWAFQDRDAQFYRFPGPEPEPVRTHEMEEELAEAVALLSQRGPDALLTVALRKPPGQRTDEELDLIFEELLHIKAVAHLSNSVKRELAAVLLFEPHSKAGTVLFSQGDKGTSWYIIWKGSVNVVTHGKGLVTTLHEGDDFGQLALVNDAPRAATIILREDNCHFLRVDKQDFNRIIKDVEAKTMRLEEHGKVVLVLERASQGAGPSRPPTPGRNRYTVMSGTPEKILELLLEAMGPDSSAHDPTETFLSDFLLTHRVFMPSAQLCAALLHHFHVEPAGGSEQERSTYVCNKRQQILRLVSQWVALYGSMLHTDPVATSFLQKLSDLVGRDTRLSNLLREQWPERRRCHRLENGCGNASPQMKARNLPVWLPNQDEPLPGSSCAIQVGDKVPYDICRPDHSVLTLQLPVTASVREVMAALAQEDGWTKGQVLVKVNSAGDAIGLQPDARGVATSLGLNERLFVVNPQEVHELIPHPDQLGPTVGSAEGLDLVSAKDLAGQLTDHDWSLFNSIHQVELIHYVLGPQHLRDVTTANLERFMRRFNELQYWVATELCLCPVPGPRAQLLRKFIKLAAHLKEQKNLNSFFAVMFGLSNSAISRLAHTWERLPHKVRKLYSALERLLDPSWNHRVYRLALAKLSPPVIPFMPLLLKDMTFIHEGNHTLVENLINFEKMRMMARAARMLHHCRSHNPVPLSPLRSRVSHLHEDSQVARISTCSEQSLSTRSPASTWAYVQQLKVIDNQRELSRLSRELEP", "assay": "Confirmatory qHTS for antagonist of cAMP-regulated guanine nucleotide exchange factor 3 (EPAC1) (AID 1645880);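 note: plate controls were DMSO only for no effect and full effect of the ATA control for full effect; nearly all actives have a fitted effect of over 55% in size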", "in_short": "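Released BODIPY-GDP fluoresces less than Rap1-bound BODIPY-GDP; the signal is followed at 480/540 nm at 5-min intervals over 30 min, after 5 min at room temperature. Reactions contain 100 nM EPAC1, 250 nM RAP1B-BODIPY-GDP and 50 uM GDP; results are normalized to ATA and DMSO.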"}, "[4]": {"target": "Rap guanine nucleotide exchange factor 3 (Homo sapiens) (UniProt O95398)", "assay": "Confirmatory qHTS for agonist of cAMP-regulated guanine nucleotide exchange factor 3 (EPAC1) (AID 1645881);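 note: EPAC1 catalysed release of BODIPY-GDP from Rap1B seen as fluorescence loss; nearly all actives have a fitted effect of over 75% in size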"}, "[5]": {"target": "Rap guanine nucleotide exchange factor 4 (Homo sapiens) (UniProt Q8WZA2)", "sequence (Q8WZA2 whole entry, looked up)": "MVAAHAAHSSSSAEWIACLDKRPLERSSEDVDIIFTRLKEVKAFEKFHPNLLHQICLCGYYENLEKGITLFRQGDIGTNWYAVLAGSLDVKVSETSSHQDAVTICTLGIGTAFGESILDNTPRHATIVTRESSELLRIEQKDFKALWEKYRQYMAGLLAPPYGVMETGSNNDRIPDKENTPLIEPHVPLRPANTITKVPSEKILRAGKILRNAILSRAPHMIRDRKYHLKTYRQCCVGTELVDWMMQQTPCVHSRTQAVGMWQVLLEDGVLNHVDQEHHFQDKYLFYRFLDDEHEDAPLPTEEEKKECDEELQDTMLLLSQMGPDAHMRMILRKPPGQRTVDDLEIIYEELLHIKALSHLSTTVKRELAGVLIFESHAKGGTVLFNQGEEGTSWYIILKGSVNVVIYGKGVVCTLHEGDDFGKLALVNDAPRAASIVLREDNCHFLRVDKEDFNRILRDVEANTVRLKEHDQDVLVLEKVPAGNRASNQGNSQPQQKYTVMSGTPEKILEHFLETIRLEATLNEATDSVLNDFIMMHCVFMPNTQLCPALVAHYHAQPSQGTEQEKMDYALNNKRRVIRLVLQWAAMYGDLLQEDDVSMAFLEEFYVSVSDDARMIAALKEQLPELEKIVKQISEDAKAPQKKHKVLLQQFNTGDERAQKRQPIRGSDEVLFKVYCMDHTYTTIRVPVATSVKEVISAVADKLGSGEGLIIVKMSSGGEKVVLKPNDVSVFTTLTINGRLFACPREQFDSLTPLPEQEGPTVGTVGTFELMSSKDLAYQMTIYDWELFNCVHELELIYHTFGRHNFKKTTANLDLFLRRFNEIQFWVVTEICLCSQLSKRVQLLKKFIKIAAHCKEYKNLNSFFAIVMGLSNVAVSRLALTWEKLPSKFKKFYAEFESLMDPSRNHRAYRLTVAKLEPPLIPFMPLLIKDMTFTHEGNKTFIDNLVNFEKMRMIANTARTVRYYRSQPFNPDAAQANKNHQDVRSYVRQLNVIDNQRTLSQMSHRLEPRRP", "assay": "Confirmatory qHTS for agonist of cAMP-regulated guanine nucleotide exchange factor 4 (EPAC2) (AID 1645884);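 note: nucleotide exchange releases bodipy-GDP from Rap1 and this lowers its fluorescence; % is set by controls: 0 for no effect and ±100 for the full control effect; nearly all actives have a fitted effect of over 65% in size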"}, "[6]": {"target": "Catechol O-methyltransferase (Homo sapiens) (UniProt P21964)", "sequence (P21964 whole entry, looked up)": "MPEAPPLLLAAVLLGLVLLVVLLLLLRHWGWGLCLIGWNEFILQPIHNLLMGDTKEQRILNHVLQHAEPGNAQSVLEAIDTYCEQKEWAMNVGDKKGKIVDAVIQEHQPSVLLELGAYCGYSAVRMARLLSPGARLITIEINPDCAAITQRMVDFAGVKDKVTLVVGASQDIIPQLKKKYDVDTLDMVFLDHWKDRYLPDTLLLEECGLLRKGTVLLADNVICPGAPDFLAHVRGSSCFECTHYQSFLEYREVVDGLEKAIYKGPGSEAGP", "assay": "Confirmatory Screen for Target Class Profiling of Small Molecule Inhibitors of Methyltransferases (AID 1745852); for activity change, negative = inhibition: % is set by controls: 0 for no effect and ±100 for the full control effect", "details": "MTase-Glo luminescence, SAH detection, recombinant enzyme; measured here: COMT max response; stronger effect = lower value"}, "[7]": {"target": "Guanidinoacetate N-methyltransferase (Homo sapiens) (UniProt Q14353)", "assay": "Confirmatory Screen for Target Class Profiling of Small Molecule Inhibitors of Methyltransferases (AID 1745852)", "details": "MTase-Glo luminescence, SAH detection, recombinant enzyme; activity change, negative = inhibition: at 57.3 µM (top of the series) unless noted"}},
  "note": "Values joined by “and” are separate entries in the source; they are usually repeats but may differ in a detail not shown here. Equal values may be shown once. Records with an inconclusive call do not appear. Active and inactive are the calls of the source. Calls come from the whole dose curve; as a rule, active = well fitted curve in the direction sought with a large enough effect; inconclusive = small, poorly fitted or top-dose-only effect, or another doubt; inactive = no such curve, though single readings can be large; an effect the other way counts as inactive or inconclusive.",
  "data": [
    {"smiles": "O=C1c2ccccc2-[n+]2ccc3c([nH]c4ccccc43)c21", "values": [
      {"measurement": "Potency", "setting": "[1]", "value": "1.32 µM (active)"},
      {"measurement": "Potency", "setting": "[2]", "value": "1.32 µM (active)"}
    ]},
    {"smiles": "CN[C@@H](C)C(=O)N[C@H]1CN(C(=O)CC(C)C)CC[C@H]2CC[C@@H](C(=O)NC(c3ccccc3)c3ccccc3)N2C1=O", "values": [
      {"measurement": "Potency", "setting": "[1]", "value": "inactive"},
      {"measurement": "Potency", "setting": "[2]", "value": "inactive"}
    ]},
    {"smiles": "c1ccc2c(Cc3c[nH]c4ccccc34)c[nH]c2c1", "values": [
      {"measurement": "outcome", "setting": "[3]", "value": "inactive"},
      {"measurement": "outcome", "setting": "[4]", "value": "inactive"},
      {"measurement": "outcome", "setting": "[5]", "value": "inactive"}
    ]},
    {"smiles": "NC1CCC(Nc2nc(Nc3ccc(C(=O)N4CCCCC4)cc3)c3ncn(-c4cccc(F)c4)c3n2)CC1", "note": "(configuration not stated)", "values": [
      {"measurement": "Potency", "setting": "[1]", "value": "1.84 µM (active)"},
      {"measurement": "Potency", "setting": "[2]", "value": "2.06 µM (active)"}
    ]},
    {"smiles": "COc1ccc2c(Oc3ccc(NC(=O)c4c(C)n(CC(C)(C)O)n(-c5ccccc5)c4=O)cc3F)ccnc2c1", "values": [
      {"measurement": "Potency", "setting": "[1]", "value": "11.5 µM (active)"},
      {"measurement": "Potency", "setting": "[2]", "value": "14.5 µM (active)"},
      {"measurement": "activity", "setting": "[6]", "value": -4.14, "unit": "%"},
      {"measurement": "activity change, negative = inhibition", "setting": "[7]", "value": -3.46, "unit": "%"}
    ]},
    {"smiles": "N#C[C@H]1C[C@H]2C[C@@H]2N1C(=O)[C@@H](N)C12CC3CC(CC(O)(C3)C1)C2", "values": [
      {"measurement": "Potency", "setting": "[2]", "value": "inactive"}
    ]},
    {"smiles": "O=c1cc(-c2ccccc2)oc2cc(O)c(O)c(O)c12", "values": [
      {"measurement": "Potency", "setting": "[2]", "value": "23.5 µM (active)"}
    ]},
    {"smiles": "O=C(CCCCCCC(=O)Nc1ccccc1)NO", "values": [
      {"measurement": "Potency", "setting": "[1]", "value": "94.4 nM (active) and 1.63 µM (active) and 662 nM (active)"},
      {"measurement": "Potency", "setting": "[2]", "value": "106 nM (active) and 649 nM (active) and 833 nM (active)"}
    ]},
    {"smiles": "NC(=O)c1cnc(-c2ccc(C3(N)CCC3)cc2)c(-c2ccccc2)c1", "values": [
      {"measurement": "Potency", "setting": "[1]", "value": "2.95 µM (active) and 459 nM (active)"},
      {"measurement": "Potency", "setting": "[2]", "value": "11.8 µM (active) and 916 nM (active)"},
      {"measurement": "activity", "setting": "[6]", "value": -7.58, "unit": "%"},
      {"measurement": "activity change, negative = inhibition", "setting": "[7]", "value": 0.723, "unit": "%"}
    ]},
    {"smiles": "CC(C)(C(=O)NCC(F)(F)C(F)(F)F)C(=O)N[C@@H]1C(=O)Nc2ccccc2-c2ccccc21", "values": [
      {"measurement": "Potency", "setting": "[2]", "value": "inactive"}
    ]}
  ]
}
